# Reference: ChEMBL document CHEMBL4296182, “CO-ADD screening of NIH NCI Diversity Set V”
# For part of these data: Results with a measured potency or affinity are listed apart.
# Key:
# [1] = tested on: Staphylococcus aureus; experiment: Antibacterial activity against Staphylococcus aureus MRSA ATCC 43300 (CO-ADD:GP_020); MIC in CAMBH media using NBS plates, by Resazurin F(560/590); format: functional; conditions: Concentration 20 uM, ASSAY_TEST Inhibition of Bacterial Growth, detection method Resazurin, Fluorescence (ex560/em590), MEDIA CAMHB, plate type 384well, CORNING #3640, time 18 hr
# [2] = tested on: Acinetobacter baumannii; experiment: Antibacterial activity against Acinetobacter baumannii ATCC 19606 (CO-ADD:GN_034); MIC in CAMBH media using NBS plates, by Resazurin F(560/590); format: functional; conditions: Concentration 20 uM, ASSAY_TEST Inhibition of Bacterial Growth, detection method Resazurin, Fluorescence (ex560/em590), MEDIA CAMHB, plate type 384well, CORNING #3640, time 18 hr
# [3] = tested on: Escherichia coli; experiment: Antibacterial activity against Escherichia coli ATCC 25922 (CO-ADD:GN_001); MIC in CAMBH media using NBS plates, by Resazurin F(560/590); format: functional; conditions: Concentration 20 uM, ASSAY_TEST Inhibition of Bacterial Growth, detection method Resazurin, Fluorescence (ex560/em590), MEDIA CAMHB, plate type 384well, CORNING #3640, time 18 hr
# [4] = tested on: Klebsiella pneumoniae; conditions: Concentration 20 uM; ASSAY_TEST Inhibition of Bacterial Growth; detection method Absorption (OD600); MEDIA CAMHB; plate type 384well; NBS; CORNING #3640; time 18 hr
# [5] = tested on: Candida albicans; conditions: 20 µM
# [6] = tested on: Cryptococcus neoformans; conditions: Concentration 20 uM; ASSAY_TEST Inhibition of Fungal Growth; detection method Resazurin; Absorption (OD600-OD570); plate type 384well; NBS; CORNING #3640
SMILES,Inhibition [1],Inhibition [2],Inhibition [3],Inhibition [4],Inhibition [5],Inhibition [6]
Clc1nc2nc3n(c2nc1Cl)CCC3,9.08%,6.51%,0.57%,2.17%,3.01%,-9.39%
COc1cc2c(cc1OC)C(=O)Cc1ccc3c(c1CN(C)CC2)OCO3,7.05%,12.34%,18.89%,9.37%,-0.52%,-7.07%
CCOC(=O)c1c(N)ssc1=S,5.44%,2.94%,-3.33%,23.27%,10.5%,-3.18%
CCCCNc1cc(Cl)nc(N)n1,19.23%,-9.43%,4.85%,9.91%,0.7%,-8.27%
Cc1cc(C)n(C(=N)NC(=O)c2ccc([N+](=O)[O-])cc2)n1,1.83%,1.39%,-7.33%,8.27%,3.88%,44.63%
O=C(Nc1ccc(C(=O)O)c(O)c1)c1ccccc1 [BENZOYLPAS],-3.42%,-17.37%,4.17%,3.36%,6.26%,-5.98%
CC12CCC(C1)C(C)(C)C2OC(=O)c1ccccc1C(=O)O (centres undefined),7.81%,-7.81%,-3.09%,22.55%,4.22%,-18.67%
Cc1nc2ccccc2c(N)c1-c1cc(C)c2c(C)nc3ccccc3c2n1,-4.42%,8.74%,-14.9%,5.08%,2.89%,18.77%
COc1ccc(NC(=O)N2CCN(C(=O)Nc3ccc(OC)cc3)CC2)cc1,0.79%,9.56%,-5.74%,5.35%,-1.52%,3.31%
Cn1ncc2c(O)nc(N)nc21,6%,-7.72%,12.24%,14.42%,-0.53%,20.28%
ON=C(NCc1ccccc1)c1ccccc1,-15.15%,6.48%,-18.65%,2.92%,-0.43%,19.05%
Cc1c(C(C)(C(=O)O)c2c(C)n(C)c3ccccc23)c2ccccc2n1C,11.46%,7.57%,2.78%,3.48%,9.04%,-5.48%
CCCCOc1nc2c(c(=O)n(C)c(=O)n2C)n1C,18.84%,14.19%,18.86%,3.58%,11%,10.8%
CCCCOc1ccc(Nc2cc(Cl)ccc2C(=O)O)cn1,11.44%,0.16%,4.02%,9.69%,10.4%,-7.88%
CCOc1ccc(Nc2c3ccccc3nc3ccccc23)cc1,-9%,-1.21%,-17.49%,0.35%,-0.79%,-2.93%
Cc1cc2c3ccccc3ncn2n1,14.33%,-9.67%,5.54%,9.54%,5.02%,-5.91%
Cn1ncc2c(Nc3cccc(Cl)c3)nc(Nc3cccc(Cl)c3)nc21,15.88%,-2.31%,4.26%,11.58%,-1.22%,-11.25%
Cc1cc(O)c(-c2cc(O)c(C)cc2O)cc1O,5.49%,-9.17%,6.61%,0.01%,5.95%,17.06%
CC(=O)NC1=C/C(=C\[N+](=O)[O-])C=C1O,-1.13%,0.39%,10.35%,11.59%,0.53%,-2.2%
Oc1ccc(-c2nc3ccccc3s2)c(O)c1,-7.97%,-9.73%,5.22%,6.81%,13.4%,-4.68%
c1ccc(CSc2nnc3c4ccccc4c4ccccc4c3n2)cc1,-1.68%,11.2%,0.12%,1.09%,5.6%,-12.52%
COC(=O)CC1OCC=C2CN3CCC45C6=CC(=O)C(=O)C([N+](=O)[O-])=C6NC4C1C2CC35 (centres undefined),12.88%,-13.17%,11.73%,18.83%,-2.29%,-2.47%
CCOC(=O)/C=C/c1nc(O)c(C)c(C(=O)OCC)n1,-2.98%,-11.68%,5.55%,4.47%,0.35%,-10.31%
CC(=O)OCCn1c([N+](=O)[O-])cnc1/C=[N+](\[O-])C1CCCCC1,22.69%,11.41%,8.05%,25.14%,4.46%,-10.83%
Nc1ccc2c(c1)Cc1cc(Cl)c(Cl)cc1-2,12.19%,-1.44%,15.96%,4.46%,8.7%,-5.33%

SMILES,Inhibition [1],Inhibition [2],Inhibition [3],Inhibition [4],Inhibition [5],Inhibition [6]
Cc1nc(S)nc(O)c1CCC1OCCO1,13.84%,-2.91%,10.14%,-2.98%,-0.82%,-7.17%
COC(=O)C1(C)Cc2cc(OC(C)=O)c(OC(C)=O)cc2N1 (centres undefined),12.77%,0.02%,8.98%,5.52%,-3.71%,-8.65%
c1ccc(Sc2ncccn2)nc1,20.57%,-8.37%,7.64%,5.74%,3.74%,-10.47%
NC(=O)NC1NC(=O)NC1=O (centres undefined) [ALLANTOIN],12.16%,-7.41%,9.38%,18.45%,2.26%,-7.8%
CCCc1nc(NC(=O)c2ccccc2)nc(NC(=O)c2ccccc2)n1,-10.01%,-7.86%,8.74%,10.41%,3.97%,-9.1%
CCOC(=O)C(C)c1c(C(=O)c2ccc(C)nc2)c2ccccc2n1C (centres undefined),10.11%,9.14%,-0.3%,16.34%,0.68%,-10.08%
O=[N+]([O-])c1ccc(Sc2ncccn2)c([N+](=O)[O-])c1,-0.05%,-11.01%,5.58%,8.38%,12.9%,-3.06%
C=CCOc1ccc(S(C)(=O)=O)cc1,-0.52%,-11.44%,7.79%,4.92%,1.73%,-10.45%
NS(=O)(=O)c1ccc(/N=N/c2c(O)c(C(=O)O)cc3ccccc23)cc1,-3.85%,10.2%,-7.6%,18.16%,-3.08%,-0.96%
CCOC(=O)c1cc2c(OC)c(OC)ccc2c2ncc(C#N)c(O)c12,2.33%,4.98%,-22.93%,0.73%,5.12%,44.69%
O=C(CC1(O)CCCCC1)OC1CCCC1,-23.97%,3.29%,-15.82%,-7.74%,2.66%,30.45%
O=C1CCCC1C(=O)Nc1ccc2ccccc2c1 (centres undefined),9.31%,10.21%,-4.09%,17.7%,10.3%,-1.69%
Clc1c(Cl)c(Cl)c2[nH]nnc2c1Cl,-10.41%,-8.91%,8.31%,1.32%,18.5%,-10.27%
Cc1nc(Br)c(Br)c(C)c1Br,1.89%,-12.31%,7.33%,11.41%,4.5%,-9.77%
Sc1nc2ccccc2n2cccc12,2.5%,-10.79%,2.01%,3.32%,17.9%,-1.74%
CCC(C)(C)c1ccc(Oc2cccc(C(=O)O)c2)cc1,-8.99%,14.6%,-8.34%,17.33%,8.87%,-6.24%
Nc1nc(N)nc(C2C=CCCC2)n1 (centres undefined),1.35%,-5.4%,16.17%,16.96%,0.09%,-8.05%
O=[N+]([O-])c1ccc(NN=C(c2ccccc2)c2ccccc2)nc1,5.39%,-2.58%,13.19%,5.05%,3.51%,-2.84%
N#C/C(=C\c1c[nH]c2ccccc12)C(N)=O,13.33%,12.56%,0.03%,10.43%,4.53%,-10.69%
O=C(O)CCC(=O)c1ccc2ccc3cccc4ccc1c2c34,-4.99%,9.69%,-8.48%,28.79%,21.7%,-11.75%
CCOc1ccc(S(=O)(=O)c2ccc(C)cc2)c2c1no[n+]2[O-],12.11%,5.81%,11.8%,9.49%,1.5%,-13.62%
CCOC(=O)c1c(N=C(S)NC)sc2c1CCCC2,-2.15%,0.51%,7.45%,1.7%,6.72%,-11.99%
Sc1nc2c[nH]c(S)nc-2n1,21.94%,-11.86%,14.36%,15.98%,5.35%,-7.36%
Nc1cc2c3c(cccc3c1)C(=O)N(CCN1CCCC1)C2=O,23.19%,9.76%,2.48%,19.29%,-1.62%,-3.61%
